The values below come from PubChem BioAssay (NCI).

About 83,000 compounds went through this panel and 20% of them were active in at least one assay; those are over-represented in the sample as a whole.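 96-well plates, one dose, 48 hours. Percent growth reported; active if below 10.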 Unmarked numbers belong to inactive results. Calls of active or inactive are those of the source.

Some test systems named below: RPMI-8226 leukemia; OVCAR-8 ovarian; OVCAR-5 ovarian; OVCAR-4 ovarian; SK-OV-3 ovarian; IGROV1 ovarian; OVCAR-3 ovarian; HS 578T breast; NCI/ADR-RES ovarian; T-47D breast; BT-549 breast; MDA-MB-435 melanoma; SW-620 colon; MCF7 breast; HCT-116 colon; HCC-2998 colon; KM12 colon.
Assay in all cases: NCI-60 one-dose screen, 48 h (100 = growth as untreated, 0 = no growth, -100 = all killed)
Common to all, as to conditions: 10 µM unless noted

Turning to `COc1ccc(-c2nc3sccn3c2-c2ccnc(S(C)(=O)=O)n2)cc1`, the growth with RPMI-8226 leukemia is 86.5%; with OVCAR-8 ovarian it was 111%; in the assay with OVCAR-5 ovarian, 96.7%; in the assay on OVCAR-4 ovarian it was 80.4%; in the assay with SK-OV-3 ovarian, 105%; in the assay with IGROV1 ovarian, 37.9%. In addition, the growth in the assay with OVCAR-3 ovarian is 84.3%; in the assay on HS 578T breast it was 94.3%; in the assay with NCI/ADR-RES ovarian it was 104%; in the assay on T-47D breast, 36.4%; in the assay on BT-549 breast, 122%; with MDA-MB-435 melanoma it was 82.7%. Also, the growth was 91.1% in the assay with SW-620 colon; 46.2% in the assay on MCF7 breast; 79.6% in the assay with HCT-116 colon; -55% (active) with HCC-2998 colon; 75% with KM12 colon.

Turning to `Clc1ncn[nH]1`, the growth in the assay on RPMI-8226 leukemia is 102%; in the assay with OVCAR-8 ovarian, 92%; in the assay on OVCAR-5 ovarian, 107%; in the assay with OVCAR-4 ovarian it was 100%; with SK-OV-3 ovarian it was 96.3%; in the assay on IGROV1 ovarian, 105%. Also, the growth in the assay with OVCAR-3 ovarian was 105%; in the assay on HS 578T breast, 106%; in the assay with NCI/ADR-RES ovarian, 106%; in the assay on T-47D breast, 99.5%; in the assay on BT-549 breast, 105%; in the assay on MDA-MB-435 melanoma it was 96.9%. Also, the growth in the assay with SW-620 colon was 111%; in the assay on MCF7 breast, 90.3%; in the assay with HCT-116 colon, 108%; in the assay with HCC-2998 colon it was 89.8%; with KM12 colon, 101%.

In the case of `COc1ccc(C(=O)Nc2nc(-c3ccc(Cl)cc3)cs2)cc1`, the growth was 94.4% with RPMI-8226 leukemia; 103% with OVCAR-8 ovarian; 87% in the assay on OVCAR-5 ovarian; 108% with OVCAR-4 ovarian; 87.1% in the assay on SK-OV-3 ovarian; 112% with IGROV1 ovarian. The growth with OVCAR-3 ovarian is 111%; in the assay on HS 578T breast, 94.3%; in the assay with NCI/ADR-RES ovarian it was 120%; with T-47D breast, 89.1%; with BT-549 breast it was 105%; in the assay with MDA-MB-435 melanoma it was 97.7%. Besides, the growth is 96.3% in the assay on SW-620 colon; 92.9% in the assay with MCF7 breast; 109% in the assay with HCT-116 colon; 112% in the assay on HCC-2998 colon; 99.2% in the assay with KM12 colon.

Regarding `N#Cc1c(N)[nH]c(S)c1C#N`, the growth was 107% in the assay on RPMI-8226 leukemia; 101% in the assay on OVCAR-8 ovarian; 99.7% with OVCAR-5 ovarian; 109% with OVCAR-4 ovarian; 100% in the assay on SK-OV-3 ovarian; 107% in the assay on IGROV1 ovarian. Besides, the growth with OVCAR-3 ovarian was 120%; in the assay with HS 578T breast it was 104%; in the assay on NCI/ADR-RES ovarian it was 116%; in the assay with T-47D breast, 89.3%; in the assay with BT-549 breast it was 99.4%; in the assay with MDA-MB-435 melanoma it was 98.4%. In addition, the growth with SW-620 colon is 107%; with MCF7 breast it was 92.1%; in the assay with HCT-116 colon, 97.9%; in the assay on HCC-2998 colon, 95.6%; with KM12 colon, 116%.

Regarding `C=C(C)[C@@H]1C[C@H](O)Cc2cc(Cl)cc(Cl)c2N1`, the growth in the assay with RPMI-8226 leukemia was 116%; with OVCAR-8 ovarian, 99.6%; in the assay with OVCAR-5 ovarian, 81.9%; in the assay with OVCAR-4 ovarian it was 103%; in the assay on SK-OV-3 ovarian it was 101%; in the assay with IGROV1 ovarian, 105%. Also, the growth was 108% in the assay with OVCAR-3 ovarian; 100% in the assay with HS 578T breast; 102% in the assay with NCI/ADR-RES ovarian; 99.3% in the assay with T-47D breast; 105% with BT-549 breast; 105% with MDA-MB-435 melanoma. The growth is 105% in the assay with SW-620 colon; 103% in the assay on MCF7 breast; 99.5% in the assay with HCT-116 colon; 105% in the assay on HCC-2998 colon; 107% in the assay with KM12 colon.

For the compound `Cc1nn(-c2ccccc2)c2c1oc(=O)c1cc(Cl)ccc12`, the growth is 101% in the assay on RPMI-8226 leukemia; 101% in the assay on OVCAR-8 ovarian; 111% in the assay on OVCAR-5 ovarian; 113% in the assay on OVCAR-4 ovarian; 106% in the assay with SK-OV-3 ovarian; 86.5% with IGROV1 ovarian. In addition, the growth was 85.8% in the assay on OVCAR-3 ovarian; 175% in the assay with HS 578T breast; 108% in the assay on NCI/ADR-RES ovarian; 105% with T-47D breast; 91% in the assay on BT-549 breast; 106% in the assay with MDA-MB-435 melanoma. In addition, the growth in the assay with SW-620 colon was 106%; in the assay with MCF7 breast it was 92.7%; in the assay on HCT-116 colon, 95.2%; in the assay with HCC-2998 colon it was 102%; in the assay on KM12 colon it was 93.8%.

On to `NNC(=O)NO`, for which the growth with RPMI-8226 leukemia is 109%; in the assay with OVCAR-8 ovarian it was 102%; in the assay on OVCAR-5 ovarian it was 110%; in the assay on OVCAR-4 ovarian, 101%; with SK-OV-3 ovarian, 94.1%; with IGROV1 ovarian it was 108%. The growth was 106% in the assay on OVCAR-3 ovarian; 96.6% in the assay with HS 578T breast; 109% in the assay on NCI/ADR-RES ovarian; 98.9% in the assay with T-47D breast; 99% in the assay with BT-549 breast; 108% in the assay with MDA-MB-435 melanoma. Moreover, the growth was 103% in the assay with SW-620 colon; 94% with MCF7 breast; 101% in the assay with HCT-116 colon; 99.9% in the assay with HCC-2998 colon; 98.2% in the assay on KM12 colon.

Turning to `CCn1c2c(c3ccccc31)SC1c3cccn3CCN1C2=S` (stereo not drawn), the growth was 76.7% with RPMI-8226 leukemia; 94.4% in the assay with OVCAR-8 ovarian; 104% with OVCAR-5 ovarian; 54.5% with OVCAR-4 ovarian; 99.9% in the assay with SK-OV-3 ovarian; 80% in the assay on IGROV1 ovarian. The growth is 100% in the assay with OVCAR-3 ovarian; 81.2% in the assay with HS 578T breast; 102% in the assay on NCI/ADR-RES ovarian; 41.9% with T-47D breast; 140% with BT-549 breast; 91.5% in the assay on MDA-MB-435 melanoma. Also, the growth with SW-620 colon was 95.2%; with MCF7 breast it was 53.8%; in the assay on HCT-116 colon, 98.2%; with HCC-2998 colon, 99.6%; with KM12 colon, 96.4%.

Turning to `O=C1OC(c2ccc(-c3ccccc3)cc2)=C/C1=C/c1cccs1`, the growth with RPMI-8226 leukemia was 138%; with OVCAR-8 ovarian, 78.9%; with OVCAR-5 ovarian, 98.5%; in the assay with OVCAR-4 ovarian, 65.5%; with SK-OV-3 ovarian, 128%; with IGROV1 ovarian, 93%. Moreover, the growth was 89.2% with OVCAR-3 ovarian; 98.4% in the assay with HS 578T breast; 86.5% with NCI/ADR-RES ovarian; 33.6% with T-47D breast; 92% with BT-549 breast; 99% in the assay with MDA-MB-435 melanoma. For the same compound, the growth in the assay on SW-620 colon was 105%; in the assay with MCF7 breast, 41.6%; in the assay with HCT-116 colon, 93.3%; in the assay with HCC-2998 colon, 112%; with KM12 colon, 88.1%.
